From PubChem BioAssay AID1345085 (National Center for Advancing Translational Sciences (NCATS), 2018) come the findings set out here.

The structures appear in SMILES notation. Records with an inconclusive call do not appear. Calls of active or inactive are those of the source. Calls follow the shape of the dose curve; as a rule, active = well fitted cell-killing curve with a large enough effect; inconclusive = small, poorly fitted or top-dose-only effect, or effect the other way; inactive = no such curve, though single readings can be large or run the other way.
Potency is read from the fitted curve at half-maximal effect.

The subject of the experiment is Hek293T. Put plainly: Confirmatory qHTS for gynecologic anti-cancer compounds from libraries of approved drugs and bioactive compounds. Also: nearly all actives have a fitted effect of over 55% in size. The conditions noted are these: gynecologic cancer cell panel viability, ATPlite luminescence, 48 h; series mostly up to 57.6 µM. From the text: National Center for Advancing Translational Sciences [NCATS] Assay Overview: Chemotherapeutic drug responses vary from cancer to cancer and from patient to patient. These variations could be caused by a number of factors including patient genomic background, tumor mutations, tumor heterogeneity, and aspects of drug treatment. Chemotherapeutic drug resistance is also a common issue and can lead to ineffective treatment and patient death. Here we have profiled the cell killing effects of thousands of compounds to characterize the responses in three gynecological cancers, identify cancer-selective compounds, and understand the diversity of responses to these compounds from pan-cancer suppressors to single cell line selective compounds. In this assay, we screened a 7,914 compound drug library that included approved drug and bioactive compounds in six ovarian, three cervical, and two placental cancer cell lines using the ATPlite assay for cell viability. ATPlite is a luminescence based assay reliant on the conversion of a luciferase substrate to light in the presence of ATP. As a cytotoxic compound will suppress growth and decrease the number of cells, the concentration of ATP will decrease, and less light signal will be detected in the well. Hits were selected from the primary screen for follow-up confirmation. For the confirmation screens, the ovarian cancer cell lines included CAOV-3, SK-OV-3, SW 626, ES-2, PA-1, and TOV-21G. The cervical cancer cell lines included HeLa, Ca Ski, and C-33 A. The placental cancer cell lines included JEG-3 and JAR. HEK 293T cells were used as the control cell line to determine the selectivity index. The ATPlite assay was used to determine the IC50 values.
Assay Protocol Summary: 1,000 cells in 4 uL of media were dispensed into white, solid bottom 1536-well plates using a Multidrop Combi (Thermo Scientific). The Assay plates were incubated for 16 hours at 37 C with 5% CO2 in assay plates, followed by the addition of 23 nL of DMSO or drug dissolved in DMSO. . […] The resulting luminescence was measured using the ViewLux plate reader.
Regarding `C[C@H]1CCC/C=C/C2C[C@H](O)C[C@H]2[C@H](O)/C=C/C(=O)O1` (stereo partly drawn), the Potency was 1090 nM (active).

For `CCNC(=O)C[C@@H]1N=C(c2ccc(Cl)cc2)c2cc(OC)ccc2-n2c(C)nnc21`, the Potency entry was “inactive”.

For `C=C(C)[C@H]1Cc2c(ccc3c2O[C@@H]2COc4cc(OC)c(OC)cc4[C@@H]2C3=O)O1`, the Potency is 432 nM (active).
